Among all 99,000 compounds or so, about 390 (0.39%) were called active. No stated cut-off is given here; in the data, active means TR-FRET ratio above about 2000; inactive means the rest. Only a selection was taken, and actives are over-represented in it overall.
Experiment: signal artefacts in PPARgamma/SRC-3 readout – biochemical, TR-FRET ratio, artefact control for PPARgamma SRC-3 recruitment agonists (AID 1048)
Conditions: TR-FRET artefact counter-screen, PPARgamma/SRC-3 format; at 8 µM; hits give high values

Row | Structure (SMILES) | TR-FRET ratio
1 | Cc1cccc(-n2c(O)c(/C=N/N3CCOCC3)c(=O)[nH]c2=S)c1 | 1680 (inactive)
2 | COc1cc(-n2c(=S)[nH]c3ccc(C)cc3c2=O)c(Cl)cc1Cl | 2500 (active)
3 | O=C(Cc1ccccc1)N1CCN(C2CCCCCC2)CC1 | 1380 (inactive)
4 | O=C(CCNS(=O)(=O)c1ccccc1)Nc1ccc(Cl)cc1C(=O)c1ccccc1 | 1450 (inactive)
5 | Cc1ccccc1N1C(=O)NC(=O)/C(=C\c2cc(C)n(C)c2C)C1=O | 1530 (inactive)
